Results reported in PubChem BioAssay AID1159580 (chemical genetic matrix, 2015).
The whole screen tested about 5,500 compounds, of which about 2,000 (36%) were called active. About 18% were inconclusive and are not listed. Cut-off read from the data, not from the text of the source: active = normalized growth mostly below about 0.91 (no sharp cut-off); inconclusive = no clear call, values can overlap the other calls; inactive = mostly above about 0.92. The list shows a part of the results.

Assay: chemical genetic growth profiling, strain panel (AID 1159580);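 note: tested at 20 µM; growth read once vehicle control cultures reached saturation at 30 °C; 1 = growth at the plate median or of vehicle wells; lower values mean less growth of the strain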
Settings: growth OD

Measured: normalized growth

COc1cc2cc3c4cc(OC)c(OC)cc4cc[n+]3c(C)c2cc1OC
inactive: S. cerevisiae deletion strains, locus YJR043C, strain POL32, active compounds read low 0.98 | S. cerevisiae deletion strains, locus YJR066W, strain TOR1, active compounds read low 0.964 | S. cerevisiae deletion strains, locus YKL009W, strain mrt4, active compounds read low 0.997 | S. cerevisiae deletion strains, locus YKL068W, active compounds read low 1.01 | S. cerevisiae deletion strains, locus YKL085W, strain MDH1 (second series), active compounds read low 1.03 | S. cerevisiae deletion strains, locus YKL085W, strain MDH1, active compounds read low 1.03 | S. cerevisiae deletion strains, locus YKL160W, strain elf1, active compounds read low 0.988 | S. cerevisiae deletion strains, locus YKL190W, strain CNB1, active compounds read low 1.01 | S. cerevisiae deletion strains, locus YKR001C, strain vps1, active compounds read low 1.05 | S. cerevisiae deletion strains, locus YKR026C, strain gcn3, active compounds read low 1.02 | S. cerevisiae deletion strains, locus YKR091W, strain srl3, active compounds read low 1 | S. cerevisiae deletion strains, locus YLL001W, strain dnm1, active compounds read low 1.01 | S. cerevisiae deletion strains, locus YLL026W, active compounds read low 1.02 | S. cerevisiae deletion strains, locus YLL041C, strain sdh2, active compounds read low 1.02 | S. cerevisiae deletion strains, locus YLR027C, strain aat2, active compounds read low 1.03 | S. cerevisiae deletion strains, locus YLR039C, strain RIC1, active compounds read low 1.11 | S. cerevisiae deletion strains, locus YLR058C, strain SHM2, active compounds read low 0.998 | S. cerevisiae deletion strains, locus YLR102C, strain apc9, active compounds read low 1.01 | S. cerevisiae deletion strains, locus YLR113W, strain HOG1, active compounds read low 0.992 | S. cerevisiae deletion strains, locus YLR221C, strain rsa3, active compounds read low 1.02 | S. cerevisiae deletion strains, locus YLR258W, strain gsy2, active compounds read low 0.982 | S. cerevisiae deletion strains, locus YLR262C, strain YPT6 (second series), active compounds read low 1.03 | S. cerevisiae deletion strains, locus YLR262C, strain YPT6, active compounds read low 1.14 | S. cerevisiae deletion strains, locus YLR268W, strain sec22, active compounds read low 1.02 | S. cerevisiae deletion strains, locus YLR320W, strain mms22, active compounds read low 1 | S. cerevisiae deletion strains, locus YLR330W, strain CHS5, active compounds read low 1.01 | S. cerevisiae deletion strains, locus YLR342W, strain FKS1 (second series), active compounds read low 0.98 | S. cerevisiae deletion strains, locus YLR342W, strain FKS1, active compounds read low 1.02 | S. cerevisiae deletion strains, locus YLR357W, strain rsc2, active compounds read low 1.01 | S. cerevisiae deletion strains, locus YLR370C, strain arc18, active compounds read low 1.02 | S. cerevisiae deletion strains, locus YLR371W, strain rom2, active compounds read low 1.02 | S. cerevisiae deletion strains, locus YLR384C, strain iki3, active compounds read low 1.01 | S. cerevisiae deletion strains, locus YLR418C, strain cdc73, active compounds read low 0.966 | S. cerevisiae deletion strains, locus YML016C, strain PPZ1, active compounds read low 1.02 | S. cerevisiae deletion strains, locus YML032C, strain rad52, active compounds read low 0.925 | S. cerevisiae deletion strains, locus YML120C, strain ndi1, active compounds read low 1 | S. cerevisiae deletion strains, locus YML124C, strain tub3, active compounds read low 1.01 | S. cerevisiae deletion strains, locus YMR058W, strain fet3, active compounds read low 1.02 | S. cerevisiae deletion strains, locus YMR078C, strain ctf18, active compounds read low 1.02 | S. cerevisiae deletion strains, locus YMR125W, strain sto1, active compounds read low 0.999 | S. cerevisiae deletion strains, locus YMR129W, active compounds read low 1.01 | S. cerevisiae deletion strains, locus YMR205C, strain PFK2, active compounds read low 0.979 | S. cerevisiae deletion strains, locus YMR223W, strain ubp8, active compounds read low 0.982 | S. cerevisiae deletion strains, locus YMR231W, strain pep5, active compounds read low 0.949 | S. cerevisiae deletion strains, locus YMR307W, strain GAS1, active compounds read low 1.02 | S. cerevisiae deletion strains, locus YNL067W, strain RPL9B, active compounds read low 1.01 | S. cerevisiae deletion strains, locus YNL071W, strain lat1, active compounds read low 1 | S. cerevisiae deletion strains, locus YNL183C, strain NPR1, active compounds read low 0.938 | S. cerevisiae deletion strains, locus YNL209W, strain ssb2, active compounds read low 1 | S. cerevisiae deletion strains, locus YNL233W, strain BNI4, active compounds read low 0.995 | S. cerevisiae deletion strains, locus YNL248C, strain rpa49, active compounds read low 1.01 | S. cerevisiae deletion strains, locus YNL250W, strain rad50, active compounds read low 1 | S. cerevisiae deletion strains, locus YNL271C, strain bni1, active compounds read low 1.02 | S. cerevisiae deletion strains, locus YNL298W, strain CLA4, active compounds read low 1.01 | S. cerevisiae deletion strains, locus YNL307C, strain MCK1, active compounds read low 1.01 | S. cerevisiae deletion strains, locus YNL322C, strain KRE1 (second series), active compounds read low 1 | S. cerevisiae deletion strains, locus YNR049C, strain mso1, active compounds read low 1.04 | S. cerevisiae deletion strains, locus YNR052C, strain pop2, active compounds read low 0.978 | S. cerevisiae deletion strains, locus YOL006C, strain TOP1, active compounds read low 1.04 | S. cerevisiae deletion strains, locus YOL012C, strain htz1 1.07 | S. cerevisiae deletion strains, locus YOL147C, strain pex11, active compounds read low 1.03 | S. cerevisiae deletion strains, locus YOR001W, strain rrp6, active compounds read low 1.03 | S. cerevisiae deletion strains, locus YOR061W, strain CKA2, active compounds read low 1.01 | S. cerevisiae deletion strains, locus YOR069W, strain VPS5, active compounds read low 1.01 | S. cerevisiae deletion strains, locus YOR070C, strain gyp1, active compounds read low 1.02 | S. cerevisiae deletion strains, locus YOR080W, strain dia2, active compounds read low 1.01 | S. cerevisiae deletion strains, locus YOR083W, strain WHI5, active compounds read low 0.985 | S. cerevisiae deletion strains, locus YOR106W, strain vam3, active compounds read low 0.981 | S. cerevisiae deletion strains, locus YOR136W, strain idh2, active compounds read low 1.02 | S. cerevisiae deletion strains, locus YOR144C, strain elg1, active compounds read low 1.01 | S. cerevisiae deletion strains, locus YOR184W, strain ser1, active compounds read low 0.993 | S. cerevisiae deletion strains, locus YOR231W, strain MKK1, active compounds read low 0.983 | S. cerevisiae deletion strains, locus YOR265W, strain rbl2, active compounds read low 1.01 | S. cerevisiae deletion strains, locus YOR270C, strain vph1, active compounds read low 1.08 | S. cerevisiae deletion strains, locus YOR290C, strain snf2, active compounds read low 0.982 | S. cerevisiae deletion strains, locus YOR316C, strain cot1, active compounds read low 1.02 | S. cerevisiae deletion strains, locus YPL051W, strain arl3, active compounds read low 1.02 | S. cerevisiae deletion strains, locus YPL055C, strain LGE1, active compounds read low 0.999 | S. cerevisiae deletion strains, locus YPL078C, strain atp4, active compounds read low 1 | S. cerevisiae deletion strains, locus YPL106C, strain sse1, active compounds read low 0.983 | S. cerevisiae deletion strains, locus YPL240C, strain hsp82, active compounds read low 1 | S. cerevisiae deletion strains, locus YPL256C, strain CLN2, active compounds read low 0.968 | S. cerevisiae deletion strains, locus YPR119W, strain clb2, active compounds read low 1.01 | S. cerevisiae deletion strains, locus YPR141C, strain kar3, active compounds read low 1.01 | S. cerevisiae deletion strains, locus YPR163C, strain tif3, active compounds read low 1.01 | S. cerevisiae deletion strains, locus YPR167C, strain met16, active compounds read low 0.997 | S. cerevisiae deletion strains, strain wtn01, active compounds read low 1.02 | S. cerevisiae strains, strain wild type, active compounds read low 1
